An excerpt weighted towards active compounds, which were near 3.9% of everything screened.
GDH-TPI counter-1 = inhibits GDH-TPI coupling enzymes, artifact for Mtb FBA screen | inhibition, % at 4.8 µM | GDH-TPI coupled enzyme counterscreen, NADH absorbance | 360,000 compounds, 1.2% hits | AID 588335; in the data active = inhibition above about 30%
FBA Mtb inh = Mtb fructose-bisphosphate aldolase inhibition. inhibition, % at 1 µM. 360,000 compounds, 2.3% hits. AID 588726. purified M. tuberculosis FBA, fluorescence read-out
Target sequence (P9WQA3 whole entry, looked up): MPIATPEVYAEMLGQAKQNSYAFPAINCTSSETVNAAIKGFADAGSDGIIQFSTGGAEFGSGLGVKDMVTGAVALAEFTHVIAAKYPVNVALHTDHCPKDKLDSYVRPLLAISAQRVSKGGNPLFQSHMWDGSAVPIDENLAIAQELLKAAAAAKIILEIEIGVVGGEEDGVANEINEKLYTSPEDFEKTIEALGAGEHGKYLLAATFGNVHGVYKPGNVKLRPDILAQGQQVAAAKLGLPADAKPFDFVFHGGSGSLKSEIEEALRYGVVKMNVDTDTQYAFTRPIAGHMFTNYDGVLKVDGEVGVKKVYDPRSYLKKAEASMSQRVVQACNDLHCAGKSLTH
CCHF vOTU inh = blocks the CCHF virus ovarian tumor domain protease; AID 651958; 370,000 compounds, 0.55% hits; CCHFV vOTU protease, Pep-AMC fluorescence; inhibition, % at 11.5 µM; in the data active = inhibition above about 30%
Vc quorum ag = induces V. cholerae light production without autoinducers | AID 588436 | activation, % at 18.7 µM | V. cholerae BH1578 lux reporter, luminescence, 6 h | 350,000 compounds, 0.16% hits; in the data active = activation mostly above about 9.7%, no sharp cut-off
Mtb FBA confirm = confirmation of M. tuberculosis fructose-bisphosphate aldolase inhibitors; shares compounds with FBA Mtb inh; purified M. tuberculosis FBA, fluorescence read-out; inhibition, % at 1 µM; 5,600 compounds, 78% hits; AID 651616
GDH-TPI counter-2 = counter-screen for M. tuberculosis FBA inhibitors: GDH-TPI coupled enzyme inhibition; shares compounds with FBA Mtb inh; GDH-TPI coupled enzyme counterscreen, fluorescence; inhibition, % at 1 µM; 5,600 compounds, 81% hits; in the data active = inhibition above about 10%
GDH-TPI DR = GDH-TPI dose response counter-screen for Mtb FBA. shares compounds with FBA Mtb inh. GDH-TPI coupled enzyme assay, fluorescence, artifact counterscreen. IC50, µM. 170 compounds, 79% hits; call rule not given here
Of the large screens only hits and unclear results are named; the others gave an inactive call (follow-up assays come after a bar, where shown). Rule as the data show it, unless noted: active = inhibition above about 27%; inactive = the rest.

Cc1cc(C)c2cc(C#N)c(NCCNC(=O)c3cccnc3)nc2c1	none (no result: GDH-TPI counter-1, FBA Mtb inh, Vc quorum ag)
CCOC(=O)NN1C(=O)c2ccccc2NC1c1ccccc1F (stereo not given)	FBA Mtb inh 37 | Mtb FBA confirm 51 | GDH-TPI counter-2 32
CCc1cccc(NC(=O)Cn2cc(C=O)c3ccccc32)c1	none
COc1ccc2c(c1)c1ncn(CCN3CCCCC3)c(=O)c1n2C	FBA Mtb inh 100.3 | Mtb FBA confirm 107.2 | GDH-TPI counter-2 87.8
O=C(COc1ccc2c3c(c(=O)oc2c1)CCCC3)NC(Cc1ccc(Cl)cc1)C(=O)O (stereo not given)	FBA Mtb inh 67 | Mtb FBA confirm 124 | GDH-TPI counter-2 100
CN(C)/C=N/c1ncc(C(=O)c2ccc3ccccc3c2)s1	none
Cc1cccc2cc(C#N)c(NCCNC(=O)COc3ccccc3)nc12	FBA Mtb inh 40 | Mtb FBA confirm 102 | GDH-TPI counter-2 89
Cc1cc(C)nc(OC(=O)c2c(Cl)cc(Cl)cc2Cl)n1	none
N#Cc1c(N)c(C#N)c(-c2ccc(O)cc2)c2c1CCCC2	none
O=C(c1cc2c(=O)n3ccccc3nc2s1)N1CCN(Cc2ccc3c(c2)OCO3)CC1	FBA Mtb inh 96 | Mtb FBA confirm inactive | GDH-TPI counter-2 inactive | GDH-TPI DR 2.3
CCN(CC(=O)Nc1c(F)cccc1F)C(=O)CN1C(=O)NC2(CCCC2)C1=O	none
Cc1cccc(CNC(=O)c2ccccc2N)c1	FBA Mtb inh 58 | Mtb FBA confirm 137 | GDH-TPI counter-2 102
Cc1cccn2c(=O)nc(SCC(=O)c3ccccc3)nc12	none
O=C1CN(C(=O)COC(=O)CCC(=O)c2ccc(F)cc2)c2ccccc2N1	none
COc1ccccc1-c1csc(C(NC(C)=O)c2cccc(F)c2)n1 (stereo not given)	none
N#Cc1cc2cc3c(cc2nc1NCCNC(=S)NCCCN1CCOCC1)OCO3	FBA Mtb inh 69 | Mtb FBA confirm 133 | GDH-TPI counter-2 111
CCOC(=O)c1[nH]c2cc3c(cc2c1NC(=O)CN1CCc2ccccc2C1)OCO3	FBA Mtb inh 81 | Mtb FBA confirm inactive | GDH-TPI counter-2 inactive | GDH-TPI DR 1.3
Cc1ccc2c(c1)[nH]c1c(=O)n(CCN3CCCCC3)cnc12	none
COCCCNCCCCOc1c(Cl)cc(C)cc1Br	none
NC(=NCCc1ccccc1)NC(=O)c1cc(Cl)ccc1O	FBA Mtb inh 46 | Mtb FBA confirm 90 | GDH-TPI counter-2 77
COc1ccc(OC)c(C(c2nnnn2C2CCCC2)N2CCN(c3ccccc3)CC2)c1 (stereo not given)	none
Cc1ccc(C)c(N(CC(=O)NC2CCCC2)C(=O)c2oc(C(C)(C)C)cc2C)c1	none
CC(=O)N=Cc1c(C)c(C#N)c(=O)n(C)c1O	none
COC(=O)C1=C(c2c(C)noc2C)C[C@@H]2CC[C@H]1N2C(=O)NC(C)C	none
Clc1ccc(-c2nnc3n2-c2ccccc2SC3)cc1	none
O=C(O)c1cccc(S(=O)(=O)N2CCC(n3nnc4cc(C(F)(F)F)ccc43)CC2)c1	none
COc1cc(N=Cc2c(CO)cnc(C)c2O)cc(OC)c1OC	FBA Mtb inh 82 | Mtb FBA confirm 63 | GDH-TPI counter-2 63
CCOc1ccc(CNC(c2ccccc2)c2ccccc2)cc1	none
O=C(O)C1CCN(C(=O)CSc2nnc(-c3ccccc3)o2)CC1	FBA Mtb inh 28 | Mtb FBA confirm 71 | GDH-TPI counter-2 53
CCOC(=O)c1nc(Nc2ccc(Nc3ccccc3)cc2)c2ccccc2n1	none (no result: Vc quorum ag)
CCOc1ccc(-c2cc(C(=O)NCCCN3CCCC3)c3ccccc3n2)cc1	FBA Mtb inh 27.9 | Mtb FBA confirm inactive | GDH-TPI counter-2 16.0
CC(=O)NC1=C(Nc2ccc(N(C)C)cc2)C(=O)c2ccccc2C1=O	none
CCOc1ccc(C=Nn2c(-c3ccc(F)cc3)n[nH]c2=S)cc1	none (no result: GDH-TPI counter-1, FBA Mtb inh, Vc quorum ag)
Fc1ccccc1-c1nc(NCC2CC2)nc2ccsc12	FBA Mtb inh 42 | Mtb FBA confirm 100 | GDH-TPI counter-2 84
COc1ccc(-c2nc(CN3CCN(c4cc(C)nc(C)c4)CC3)c(C)o2)c2ccccc12	FBA Mtb inh 67 | Mtb FBA confirm 45 | GDH-TPI counter-2 43
COc1ccccc1CNc1nc(-c2ccccc2CO)c2sccc2n1	FBA Mtb inh 51 | Mtb FBA confirm 130 | GDH-TPI counter-2 90
CCCCNC(=O)CSc1nc2cc3c(cc2c(=O)n1CCCC(=O)NCCc1ccc(OC)c(OC)c1)OCO3	none
Nc1c(C(=O)NCC2CCCO2)c2nc3ccccc3nc2n1Cc1ccco1 (stereo not given)	FBA Mtb inh 85.5 | Mtb FBA confirm inactive | GDH-TPI counter-2 inactive
CC(C)(C)C(=O)Nc1sc2c(c1-c1nc3ccccc3[nH]1)CCCC2	FBA Mtb inh 83.3 | Mtb FBA confirm 82.8 | GDH-TPI counter-2 60.9
COc1cccc(OCC(=O)NC2CCCCCC2)c1	none
O=C(Nc1cccc(S(=O)(=O)N2CCOCC2)c1)c1ccccn1	none
CCCCCc1nnc(NC(=O)NS(=O)(=O)c2ccc(C)cc2)s1	FBA Mtb inh 41.4 | Mtb FBA confirm 150.9 | GDH-TPI counter-2 120.9
CCOc1ccccc1NS(=O)(=O)c1c(C)noc1C	none
O=c1cc(-c2ccccc2)oc2ccc(Cl)cc12	none
Cc1cc(C)n2c(Br)c(CN3CCCC(C)C3)nc2n1 (stereo not given)	FBA Mtb inh 35 | Mtb FBA confirm 77 | GDH-TPI counter-2 58
N#Cc1c(N)n(-c2cccc(O)c2)c2nc3ccccc3nc12	FBA Mtb inh 83.7 | Mtb FBA confirm active | GDH-TPI counter-2 active
CC(=O)Nc1ccc(-c2ccnc3c2CC(C)(C(=O)NCCC(F)(F)F)O3)cc1 (stereo not given)	none
CCCC(=O)NC(c1ccco1)c1cc(Cl)c2cccnc2c1O (stereo not given)	none
Cn1cnc(S(=O)(=O)Nc2ccccc2C(=O)NCC2CC2)c1	FBA Mtb inh 29 | Mtb FBA confirm 82 | GDH-TPI counter-2 64
Cc1cc(=O)oc2cc(NC(=O)Cc3ccccc3)ccc12	FBA Mtb inh 79.8 | Mtb FBA confirm active | GDH-TPI counter-2 185.4
COc1ccccc1NC(=O)CN1CCOCC1	none
CN(C)c1ccc(-c2ccnc3c2CC(C)(C(=O)NCCC(F)(F)F)O3)cc1 (stereo not given)	FBA Mtb inh 36 | Mtb FBA confirm 97 | GDH-TPI counter-2 64
COc1ccc(CCNc2c3ccccc3nc3ccccc23)cc1OC	FBA Mtb inh 55 | Mtb FBA confirm active | GDH-TPI counter-2 active
N#Cc1nc(-c2ccco2)oc1NCCc1ccccc1	FBA Mtb inh 41.0 | Mtb FBA confirm 48.8 | GDH-TPI counter-2 39.8
COc1ccc(OC)c(-n2c(C)ccc2-c2ccc(S(C)(=O)=O)cc2)c1	FBA Mtb inh 91 | Mtb FBA confirm 87 | GDH-TPI counter-2 97
COc1ccc(CN(C)C(=O)CCN(c2ccccc2)S(=O)(=O)c2ccc(C)cc2)c(OC)c1	none

From PubChem
